“And” between values parts separate entries of the source, which are not always exact repeats. Equal values may be shown once. Results filed as inconclusive are left out. Where a call stands in place of a potency, no number is given. The source holds several records for some structures; these can differ, active in one and inactive in another. The source made the active and inactive calls. Calls follow the shape of the dose curve; as a rule, active = well fitted inhibition curve with a large enough effect in the repeat runs; inconclusive = weak or mixed curves; inactive = no such curve, though single readings can be large or run the other way.
What follows are compounds tested against Cytochrome P450 2D6 (Homo sapiens) (UniProt P10635) (assay: Cytochrome P450 Family 2 Subfamily D Member 6 (CYP2D6) small molecule antagonists: luciferase reporter qHTS assay (AID 1671196; also: nearly all actives have a fitted effect of over 50% in size)). Details: P450-Glo CYP2D6 enzyme assay, luciferin luminescence, 1 h; series mostly up to 115 µM.
Description: U.S. Tox21 Program National Center for Advancing Translational Sciences [NCATS] U.S. Environmental Protection Agency [EPA] National Institutes of Environmental Health Sciences [NIEHS] National Toxicology Program [NTP] U.S. Food and Drug Administration [FDA] Tox21 Assay Overview: Cytochrome P450 (CYP) enzymes are membrane-bound hemeproteins that play a key role in metabolism of drugs and xenobiotics. Evaluation of the effect of chemicals on CYP isozymes is useful to minimize the adverse drug reactions and toxicities in drug development process. Tox21 chemicals were tested for their effect on CYP enzyme activities by using P450-Glo (TM) screening systems (Promega Corporation, Madison, WI). These systems provide a luminescent method containing proluciferin substrates and are converted to luciferin products by CYP isozymes. The luciferin products formed are detected with a luciferin detection reagent, and the amount of light produced is proportional to CYP activity. P450-Glo (TM) CYP2D6 screening system (Catalog. No. V9890) was used to detect the compounds that interfere in CYP2D6 activity.
Tox21 Assay Protocol Summary: Two ul of enzyme-substrate mix was dispensed into medium binding white/solid 1536-well plates (Greiner Bio-One North America Inc., Monroe, NC) using a BioRaptr Flying Reagent Dispenser (FRD, Beckman Coulter, Brea, CA). […] The assay plates were incubated at room temperature for 10 min. Then 2 ul of NADPH regeneration solution was added to each well of the assay plates using an FRD and incubated at room temperature for 1 h. The reaction was stopped by adding 4 ul of detection reagent using an FRD and after 20 min incubation at room temperature the luminescence signal was measured using a ViewLux plate reader (Perkin Elmer, Shelton, CT). Data were expressed as relative luminescence units.
Potency is read from the fitted curve at half-maximal effect.

Cytochrome P450 2D6 (Homo sapiens), sequence (P10635 whole entry, looked up): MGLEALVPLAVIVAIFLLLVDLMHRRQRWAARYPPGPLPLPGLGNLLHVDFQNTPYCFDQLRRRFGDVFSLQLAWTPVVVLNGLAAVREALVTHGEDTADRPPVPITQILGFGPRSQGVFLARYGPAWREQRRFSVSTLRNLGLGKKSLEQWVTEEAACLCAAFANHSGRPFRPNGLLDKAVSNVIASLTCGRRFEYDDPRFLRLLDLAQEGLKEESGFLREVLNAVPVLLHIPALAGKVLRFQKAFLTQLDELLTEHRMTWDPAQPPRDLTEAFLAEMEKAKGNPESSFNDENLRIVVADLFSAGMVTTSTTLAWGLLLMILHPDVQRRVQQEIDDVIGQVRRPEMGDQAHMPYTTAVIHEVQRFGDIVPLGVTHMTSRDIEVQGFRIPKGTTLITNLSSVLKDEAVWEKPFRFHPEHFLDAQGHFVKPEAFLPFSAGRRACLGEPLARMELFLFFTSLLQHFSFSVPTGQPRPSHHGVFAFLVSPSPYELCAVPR

Row | Compound | Potency
1 | N#Cc1ccccn1 | inactive
2 | Nc1cccc(Cl)c1 | inactive
3 | CCCCCCCCCCCCCCCCCC(=O)O | 35.3 µM (active) and inactive
4 | C=CCN=C=S | inactive
5 | CCSC(=O)N1CCCCCC1 | 30.8 µM (active) and inactive
6 | COc1cc(-c2ccc(N)c(OC)c2)ccc1N | 40.1 µM (active) and 39.5 µM (active) and 34 µM (active)
7 | [N-]=[N+]=CC(=O)OC[C@H](N)C(=O)O | inactive and 30.9 µM (active)
8 | CNC(=O)O/N=C(\SC)C(=O)N(C)C | 30.9 µM (active) and 28.2 µM (active)
9 | Cc1ccc(O)c(C)c1 | inactive
10 | Clc1cnc(Oc2ccc(Oc3ncc(Cl)cc3Cl)cc2)c(Cl)c1 | inactive
11 | CNc1cnn(-c2cccc(C(F)(F)F)c2)c(=O)c1Cl | inactive
12 | Cc1ccc(N)cc1 | 5.06 µM (active) and 25.2 µM (active)
13 | O=[N+]([O-])c1ccc(Cl)c(Cl)c1 | inactive
14 | CN(C)C(=O)C(c1ccccc1)c1ccccc1 | inactive
15 | CC12CC1(C)C(=O)N(c1cc(Cl)cc(Cl)c1)C2=O (stereo not given) | inactive
16 | Cc1cccc(N)c1 | 31.8 µM (active) and inactive
17 | Cc1ccccc1N | inactive and 40.7 µM (active)
18 | CC(=O)C1CCOC1=O (stereo not given) | inactive
19 | COC(C)(C)CCCC(C)C/C=C/C(C)=C/C(=O)OC(C)C (stereo not given) | inactive
20 | O=C(O)C(Br)Br | inactive

Row | Compound | Potency
21 | CSc1nnc(C(C)(C)C)c(=O)n1N | 31.4 µM (active)
22 | O=C(O)c1cc(Oc2ccc(C(F)(F)F)cc2Cl)ccc1[N+](=O)[O-] | inactive
23 | CN(C)C(=O)Cl | inactive
24 | Cc1cccc(C)c1N | 11.1 µM (active) and inactive
25 | O=C/C=C/c1ccccc1 | inactive
26 | CCOP(=S)(OCC)Oc1cc(C)nc(C(C)C)n1 | inactive
27 | Sc1ccccc1 | inactive
28 | CCCCC(CC)C(=O)Cl (stereo not given) | inactive
29 | COP(=S)(OC)Oc1ccc(SC)c(C)c1 | 39.5 µM (active) and 39.9 µM (active)
30 | COP(=S)(OC)SCN1C(=O)c2ccccc2C1=O | 35.8 µM (active) and 35.6 µM (active) and 15.5 µM (active)
31 | Nc1cc(Cl)cc(Cl)c1 | inactive
32 | CCNc1nc(Cl)nc(NC(C)C)n1 | inactive
33 | Nc1ncc([N+](=O)[O-])s1 | inactive
34 | C=CC(=O)OCCCCCC(C)C | inactive
35 | CN(C)C(=O)Nc1cccc(C(F)(F)F)c1 | inactive
36 | CNC(=O)O/N=C/C(C)(C)SC | inactive
37 | N#CN=C(N)N | inactive
38 | Nc1ccc([As](=O)(O)O)cc1 | inactive
39 | COC(=O)Nc1cccc(OC(=O)Nc2cccc(C)c2)c1 | inactive
40 | Cc1cc(O)ccc1Cl | inactive

— PubChem BioAssay (Tox21)
